In PubChem BioAssay AID864 (The Scripps Research Institute Molecular Screening Center, 2007):
This is one part of the list. Unmarked numbers belong to inactive results. Rule as the data show it: active = activation above about 8.4%; inactive = the rest.

Target: Galanin receptor type 2 (Homo sapiens) (UniProt O43603)
Assay: activators of human galanin receptor 2 – cell-based, confirmation (AID 864);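 also: 0% = buffer-only vehicle wells and 100% = full reference agonist response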
Details: GALR2-expressing cells, agonist activation; at 5.6 µM; hits give high values

Chain of Galanin receptor type 2 (Homo sapiens) (O43603 whole entry, looked up): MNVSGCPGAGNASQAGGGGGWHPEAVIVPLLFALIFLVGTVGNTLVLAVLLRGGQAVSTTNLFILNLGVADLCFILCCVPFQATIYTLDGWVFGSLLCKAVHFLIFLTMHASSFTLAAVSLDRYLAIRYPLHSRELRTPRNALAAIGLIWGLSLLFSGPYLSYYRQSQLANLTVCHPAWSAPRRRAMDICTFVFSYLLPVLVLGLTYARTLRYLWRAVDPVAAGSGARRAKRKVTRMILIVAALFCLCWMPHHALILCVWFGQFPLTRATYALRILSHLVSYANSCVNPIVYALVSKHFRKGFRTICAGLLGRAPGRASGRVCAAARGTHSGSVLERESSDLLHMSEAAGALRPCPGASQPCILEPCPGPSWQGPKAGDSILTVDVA

Cc1cccc(N2C(=O)NC(=O)/C(=C\c3cnn(-c4ccccc4)c3)C2=O)c1
activation: -0.18%
